PubChem BioAssay (NCATS)
Records with an inconclusive call do not appear. Calls of active or inactive are those of the source. Calls come from the whole dose curve; as a rule, active = well fitted curve in the direction sought with a large enough effect; inconclusive = small, poorly fitted or top-dose-only effect, or another doubt; inactive = no such curve, though single readings can be large; an effect the other way counts as inactive or inconclusive.

Key:
MKL-2 = experiment: qHTS assay to identify novel small-molecules to repurpose for Merkel cell carcinoma treatment (AID 1296009); conditions: MCC and control cell lines, CellTiter-Glo viability, 72 h; series mostly up to 46 µM; note: nearly all actives have a fitted effect of over 60% in size
Method in brief: (§1)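 After compound transfer in DMSO, plates were kept 72 hr at 37 degree celsius. Luminescent ATP signal from CellTiter-Glo served as viability measure, normalized against DMSO and no-cell controls.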

CAOV3 = experiment: Primary qHTS to identify gynecologic anti-cancer compounds using libraries of approved drugs and bioactive compounds (AID 1345084); conditions: Gynecologic cancer cell panel viability, ATPlite luminescence, 48 h; series mostly up to 57.5 µM; note: nearly all actives have a fitted effect of over 55% in size
Method in brief: (§2)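 Five-point cytotoxicity, 48 h drug exposure at 37 C, 5% CO2, on cells seeded 16 h beforehand. ATP content read by ATPlite luminescence.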

Es-2 = experiment: as above; conditions: Gynecologic cancer cell panel viability, ATPlite luminescence, 48 h; series mostly up to 57.5 µM
Method in brief: as §2

JEG-3 = experiment: as above; conditions: Gynecologic cancer cell panel viability, ATPlite luminescence, 48 h; series mostly up to 57.5 µM
Method in brief: as §2

OV90 = experiment: as above; conditions: Gynecologic cancer cell panel viability, ATPlite luminescence, 48 h; series mostly up to 57.5 µM
Method in brief: as §2

Tov-21-G = experiment: as above; conditions: Gynecologic cancer cell panel viability, ATPlite luminescence, 48 h; series mostly up to 57.5 µM
Method in brief: as §2

astro = experiment: Drug repurposing screens with cells derived from glioblastoma tumor samples (AID 1345199); conditions: viability, ATP luminescence, 48 h; series mostly up to 45.9 µM; note: nearly all actives have a fitted effect of over 40% in size; for activity, negative = cell killing: % is set by controls: 0 for no effect and ±100 for the full control effect
Method in brief: (§3)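 Four patient lines of CD133+ GBM neurospheres were screened at several concentrations; hits were retested in those lines plus three slower-growing GBM lines, using 48-hour treatment and ATP-based viability.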

UISO = experiment: qHTS assay to identify novel small-molecules to repurpose for Merkel cell carcinoma treatment (AID 1296009); conditions: MCC and control cell lines, CellTiter-Glo viability, 72 h; series mostly up to 46 µM; note: nearly all actives have a fitted effect of over 60% in size
Method in brief: as §1

WaGa = experiment: as above; conditions: MCC and control cell lines, CellTiter-Glo viability, 72 h; series mostly up to 46 µM
Method in brief: as §1

C33A = experiment: Primary qHTS to identify gynecologic anti-cancer compounds using libraries of approved drugs and bioactive compounds (AID 1345084); conditions: Gynecologic cancer cell panel viability, ATPlite luminescence, 48 h; series mostly up to 57.5 µM; note: nearly all actives have a fitted effect of over 55% in size
Method in brief: as §2

CASKI = experiment: as above; conditions: Gynecologic cancer cell panel viability, ATPlite luminescence, 48 h; series mostly up to 57.5 µM
Method in brief: as §2

Hek293T = experiment: as above; conditions: Gynecologic cancer cell panel viability, ATPlite luminescence, 48 h, control line for the selectivity index; series mostly up to 57.5 µM
Method in brief: as §2

PA-1 = experiment: as above; conditions: Gynecologic cancer cell panel viability, ATPlite luminescence, 48 h; series mostly up to 57.5 µM
Method in brief: as §2

SKOV3 = experiment: as above; conditions: Gynecologic cancer cell panel viability, ATPlite luminescence, 48 h; series mostly up to 57.5 µM
Method in brief: as §2

Tov112D = experiment: as above; conditions: Gynecologic cancer cell panel viability, ATPlite luminescence, 48 h; series mostly up to 57.5 µM
Method in brief: as §2

[1] = Drug repurposing screens with cells derived from glioblastoma tumor samples (AID 1345199); conditions: GBM patient neurospheres viability, ATP luminescence, 48 h; note: nearly all actives have a fitted effect of over 40% in size; for activity, negative = cell killing: % is set by controls: 0 for no effect and ±100 for the full control effect
Method in brief: as §3

[2] = qHTS assay to identify inhibitors of the type 1 interferon - major histocompatibility complex class I in skeletal muscle: Counter screen cell viability and HiBit confirmation (AID 1347412); conditions: iHSKM muscle cells + IFN-b, HiBiT or CellTiter-Glo, 24 h; HiBiT; note: nearly all actives have a fitted effect of over 60% in size
Method in brief: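 Duplicate plates, pinned identically: one read for HiBiT-tagged endogenous HLA-B luminescence, the other for ATP-content viability via CellTiter Glo. Cells were genome-engineered human myoblasts given 4 ng/ml IFN-b; compounds 12-pt, 1:3 from 46 uM final; 24 hr exposure.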

HeLa = experiment: Primary qHTS to identify gynecologic anti-cancer compounds using libraries of approved drugs and bioactive compounds (AID 1345084); conditions: Gynecologic cancer cell panel viability, ATPlite luminescence, 48 h; series mostly up to 57.5 µM; note: nearly all actives have a fitted effect of over 55% in size
Method in brief: as §2

[3] = at 45.9 µM (top of the series), tumour line B
[4] = at 45.9 µM (top of the series), tumour line D
[5] = at 46 µM (top of the series), tumour line A
[6] = at 46.1 µM (top of the series), tumour line C
Potency is the fitted concentration of half-maximal effect.

O=C1NCN(c2ccccc2)C12CCN(CCCC(c1ccc(F)cc1)c1ccc(F)cc1)CC2
inactive: Potency (Tov-21-G)
active: Potency (MKL-2) 23700 nM | Potency (CAOV3) 31600 nM | Potency (Es-2) 31600 nM | Potency (JEG-3) 31600 nM | Potency (OV90) 20000 nM | Potency (astro) 12600 nM

CN(C)C(=O)Oc1cccc([N+](C)(C)C)c1
inactive: Potency (MKL-2) | Potency (UISO) | Potency (WaGa) | Potency (C33A) | Potency (CASKI) | Potency (Es-2) | Potency (Hek293T) | Potency (JEG-3) | Potency (OV90) | Potency (PA-1) | Potency (SKOV3) | Potency (Tov-21-G) | Potency (Tov112D) | activity, negative = cell killing [1, 3] -0.104% | activity, negative = cell killing [1, 4] 10.8% | activity, negative = cell killing [1, 5] -24.8% | activity, negative = cell killing [1, 6] -4.3% | Potency (astro)

CC(=O)[C@]1(O)Cc2c(O)c3c(c(O)c2[C@@H](O[C@H]2C[C@H](N)[C@H](O)[C@H](C)O2)C1)C(=O)c1ccccc1C3=O
active: Potency (MKL-2) 94.4 nM | Potency (UISO) 422 nM | Potency (WaGa) 106 nM | Potency (C33A) 501 nM | Potency (CASKI) 1000 nM | Potency (Es-2) 1000 nM | Potency (Hek293T) 708 nM | Potency (OV90) 3160 nM | Potency (PA-1) 282 nM | Potency (SKOV3) 1780 nM | Potency (Tov-21-G) 794 nM | Potency (Tov112D) 562 nM | Potency [2] 883 nM

Cc1cc(C)c(/C=C2\C(=O)Nc3ccccc32)[nH]1
inactive: Potency (MKL-2) | Potency (WaGa) | Potency (C33A) | Potency (CAOV3) | Potency (CASKI) | Potency (Es-2) | Potency (Hek293T) | Potency (JEG-3) | Potency (OV90) | Potency (PA-1) | Potency (SKOV3) | Potency (Tov-21-G) | Potency (Tov112D) | activity, negative = cell killing [1, 3] -6.6%
active: Potency ([1]; tumour line A) 31600 nM

CN1C[C@H](C(=O)N[C@]2(C)O[C@@]3(O)[C@@H]4CCCN4C(=O)[C@H](Cc4ccccc4)N3C2=O)C[C@@H]2c3cccc4[nH]cc(c34)C[C@H]21
active: Potency ([1]; tumour line A) 10000 nM
inactive: Potency (MKL-2) | Potency (UISO) | Potency (WaGa) | Potency (CAOV3) | Potency (CASKI) | Potency (Es-2) | Potency (HeLa) | Potency (Hek293T) | Potency (JEG-3) | Potency (OV90) | Potency (PA-1) | Potency (SKOV3) | Potency (Tov-21-G) | Potency (Tov112D) | activity, negative = cell killing [1, 3] -29.3% | activity, negative = cell killing [1, 6] 4.11%

NC(N)=N/N=C/c1c(Cl)cccc1Cl
inactive: Potency (MKL-2) | Potency (UISO) | Potency (C33A) | Potency (CAOV3) | Potency (CASKI) | Potency (Es-2) | Potency (Hek293T) | Potency (JEG-3) | Potency (PA-1) | Potency (Tov-21-G) | Potency (Tov112D) | activity, negative = cell killing [1, 6] 0.325% | Potency (astro)
active: Potency ([1]; tumour line A) 15800 nM

CCCN(CCC)C(=O)C(CCC(=O)O)NC(=O)c1ccccc1 (stereo unspecified)
inactive: Potency (MKL-2) | Potency (UISO) | Potency (WaGa) | Potency (C33A) | Potency (CAOV3) | Potency (CASKI) | Potency (Es-2) | Potency (Hek293T) | Potency (JEG-3) | Potency (OV90) | Potency (PA-1) | Potency (SKOV3) | Potency (Tov-21-G) | Potency (Tov112D) | activity, negative = cell killing [1, 3] 1.78% | activity, negative = cell killing [1, 4] -1.59% | activity, negative = cell killing [1, 5] -28.4% | activity, negative = cell killing [1, 6] -13.4% | Potency (astro)

O=C1CC2(CCCC2)CC(=O)N1CCCCN1CCN(c2ncccn2)CC1
active: Potency ([1]; tumour line A) 5010 nM
inactive: Potency (MKL-2) | Potency (UISO) | Potency (WaGa) | Potency (C33A) | Potency (CASKI) | Potency (Es-2) | Potency (HeLa) | Potency (Hek293T) | Potency (JEG-3) | Potency (OV90) | Potency (PA-1) | Potency (SKOV3) | Potency (Tov-21-G) | Potency (Tov112D) | activity, negative = cell killing [1, 3] -25.4% | activity, negative = cell killing [1, 6] -16.7% | Potency (astro)
